Reference: PubChem BioAssay (NCATS)
Results filed as inconclusive are left out. Unmarked numbers belong to inactive results. Activity calls are given as the source filed them. Calls come from the whole dose curve; as a rule, active = well fitted inhibition curve with a large enough effect; inconclusive = small, poorly fitted or top-dose-only effect; inactive = flat fitted curve, though single readings scatter.

Tested on: astro (control astrocytes)
Assay: Drug repurposing screens with cells derived from glioblastoma tumor samples (AID 1345199); note: nearly all actives have a fitted effect of over 40% in size
Conditions: viability, ATP luminescence, 48 h; series mostly up to 45.9 µM; activity, negative = cell killing: at the top concentration
Procedure: CD133+ cells were isolated from GBM patient biopsies and cultured as neurospheres. Neurospheres from four patients were used to screen the NCATS pharmaceutical collection (NPC) library of approved drugs and bioactive compounds. […] The neurospheres were incubated with drugs for 48 hours in 1536-well format, then assayed with an ATP content cell viability assay. […] These hits were cherry picked to confirm activity in the four original GBM lines screened plus three other slower growing GMB lines (unable to yield enough cells for a full primary screen). Variable activities of the confirmed primary hits in the different GBM patient lines were observed. The patient line 206 responded to the greatest number of compounds and line 923 responded to the least amount of active compounds.
% is set by controls: 0 for no effect and ±100 for the full control effect; potency is the fitted concentration of half-maximal effect.

Row | SMILES | Potency | activity, negative = cell killing
1 | CN1CCN(CCCN2c3ccccc3Sc3ccc(Cl)cc32)CC1 | 20 µM (active) | –
2 | Nc1nc2c(ncn2COC(CO)CO)c(=O)[nH]1 | – | -15.5% [at 21.2 µM]
3 | CCCNCC(O)COc1ccccc1C(=O)CCc1ccccc1 (stereo not given) | – | -28.5%
4 | NC(CO)C(=O)NNCc1ccc(O)c(O)c1O (stereo not given) | – | -13.6%
5 | CN(CCOc1ccc(NS(C)(=O)=O)cc1)CCc1ccc(NS(C)(=O)=O)cc1 | – | -5.89%
6 | Cn1c(=O)c2c(ncn2C)n(C)c1=O | – | -16.4%
7 | CN(C)CCC=C1c2ccccc2C=Cc2ccccc21 | – | -19.8%
8 | OCCN1CCN(CCCN2c3ccccc3Sc3ccc(C(F)(F)F)cc32)CC1 | 22.4 µM (active) | –
9 | CCN1CCCC1CNC(=O)c1cc(S(=O)(=O)CC)c(N)cc1OC (stereo not given) | – | -12.5%
10 | NCCS(=O)(=O)O | – | 3.28%
11 | O=C(c1ccc(OCCN2CCCCC2)cc1)c1c(-c2ccc(O)cc2)sc2cc(O)ccc12 | 17.8 µM (active) | –
12 | NC12CC3CC(CC(C3)C1)C2 | – | -24.7%
13 | CC(C)NCC(O)c1ccc(O)c(O)c1 (stereo not given) | – | -13.7%
14 | C[C@H]1c2cccc(O)c2C(O)=C2C(=O)[C@]3(O)C(O)=C(C(N)=O)C(=O)[C@@H](N(C)C)[C@@H]3[C@@H](O)[C@@H]21 | – | -2.25%
15 | Fc1ccc([C@@H]2CCNC[C@H]2COc2ccc3c(c2)OCO3)cc1 | 22.4 µM (active) | –
16 | Cc1cnc(C(=O)NCCc2ccc(S(=O)(=O)NC(=O)NC3CCCCC3)cc2)cn1 | – | -11%
17 | C[C@](N)(Cc1ccc(O)c(O)c1)C(=O)O | – | -19.1%
18 | COc1ccccc1OCC(O)CN1CCN(CC(=O)Nc2c(C)cccc2C)CC1 (stereo not given) | – | -13%
19 | NC(=O)NO | – | -13.7%
20 | CC1COc2c(N3CCN(C)CC3)c(F)cc3c(=O)c(C(=O)O)cn1c23 (stereo not given) | – | -12.6%

Row | SMILES | Potency | activity, negative = cell killing
21 | COc1ccc(C2CNC(=O)C2)cc1OC1CCCC1 (stereo not given) | – | -25.9% [at 21.2 µM]
22 | CC(COc1ccccc1)N(CCCl)Cc1ccccc1 (stereo not given) | – | -8.15%
23 | CS(=O)(=O)CCNCc1ccc(-c2ccc3ncnc(Nc4ccc(OCc5cccc(F)c5)c(Cl)c4)c3c2)o1 | – | -18.9%
24 | N[C@@H](Cc1c[nH]c2ccc(O)cc12)C(=O)O | – | -18.3%
25 | CN1CCN2c3ccccc3Cc3ccccc3C2C1 (stereo not given) | 20 µM (active) | –
26 | CN(Cc1cnc2nc(N)nc(N)c2n1)c1ccc(C(=O)N[C@@H](CCC(=O)O)C(=O)O)cc1 | – | -1.29%
27 | COc1cc2nc(N3CCN(C(=O)C4COc5ccccc5O4)CC3)nc(N)c2cc1OC (stereo not given) | – | -22.3%
28 | CC(C)Cc1ccc(C(C)C(=O)O)cc1 (stereo not given) | – | 7.86%
29 | COc1cc2nc(N3CCN(C(=O)c4ccco4)CC3)nc(N)c2cc1OC | 25.1 µM (active) | –
30 | Cc1ccc(C(=O)Nc2ccc(S(=O)(=O)O)c3cc(S(=O)(=O)O)cc(S(=O)(=O)O)c23)cc1NC(=O)c1cccc(NC(=O)Nc2cccc(C(=O)Nc3cc(C(=O)Nc4ccc(S(=O)(=O)O)c5cc(S(=O)(=O)O)cc(S(=O)(=O)O)c45)ccc3C)c2)c1 | – | -26.1%
31 | CC(C)(Oc1ccc(C2CC2(Cl)Cl)cc1)C(=O)O (stereo not given) | – | -13.2%
32 | CC[N+](CC)(CC)CCOc1cccc(OCC[N+](CC)(CC)CC)c1OCC[N+](CC)(CC)CC | – | -18.4%
33 | CC(C(=O)O)c1cccc(C(=O)c2ccccc2)c1 (stereo not given) | – | -13.3%
34 | CCOC(=O)c1ncn2c1CN(C)C(=O)c1cc(F)ccc1-2 | – | -11.2%
35 | Clc1ccccc1C(c1ccccc1)(c1ccccc1)n1ccnc1 | – | -28% [at 21.2 µM]
36 | CC12CC3CC(C)(C1)CC(N)(C3)C2 | – | -3.28%
37 | CCC1(C)CC(=O)NC1=O (stereo not given) | – | -9.88%
38 | Cc1cc(C(C)(C)C)c(O)c(C)c1CC1=NCCN1 | – | -13.4%
39 | COc1ccc2[nH]cc(CCNC(C)=O)c2c1 | – | -7.97%
40 | CC(=O)OCC(CCn1cnc2cnc(N)nc21)COC(C)=O | – | -4.98%
